Among all 270,000 compounds or so, about 5,800 (2.1%) were called active. Where a call stands in place of a potency, no number is given. Roughly 16% stayed inconclusive and do not appear here. The sample as a whole holds a higher share of actives than the screen did. The source holds several records for some structures; these can differ, active in one and inactive in another. A number with no mark means an inactive call. Calls follow the shape of the dose curve; as a rule, active = well fitted inhibition curve with a large enough effect; inconclusive = small, poorly fitted or top-dose-only effect; inactive = flat fitted curve, though single readings scatter.
molecular target: Microtubule-associated protein tau (Homo sapiens) (UniProt P10636); test: qHTS for Inhibitors of Tau Fibril Formation, Thioflavin T Binding; details: recombinant tau K18 P301L, heparin-induced fibrillization, ThT fluorescence; series mostly up to 57.4 µM; also: nearly all actives have a fitted effect of over 55% in size
Sequence (P10636 561-689 P618L limits assumed): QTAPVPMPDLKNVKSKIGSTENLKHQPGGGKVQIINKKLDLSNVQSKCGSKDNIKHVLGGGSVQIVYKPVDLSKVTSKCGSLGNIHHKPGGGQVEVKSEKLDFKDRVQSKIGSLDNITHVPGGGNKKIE
Procedure, shortened: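 ThT emission at 510 nm, taken 1 hr after adding 30 uM dye, quantifies aggregates formed when 20 uM heparin acts on human tau K18 P301L for 6 hr at 37 C.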
Potency is read from the fitted curve at half-maximal effect.

Structure (SMILES)	Potency	activity, negative = inhibition
CN(C)c1ccc(N/C=C/C(=O)C(F)(F)F)cc1	10 µM (active)	
C/C(CC1CC(C)(C)OC1=O)=N/Nc1nc(-c2ccccc2)cs1 (configuration not stated)	25.1 µM (active)	
COc1ccc(-c2nc(SCC(=O)N3CCCCC3C)n[nH]2)cc1 (configuration not stated)	inactive	
CCOC(=O)c1c(C)oc2nc(C)nc(N(CC(C)C)CC(C)C)c12	inactive	
COc1cc(C=O)c(Br)cc1OCC(=O)NCc1ccccc1	inactive	
COC(=O)CCCC1=CC2=CC(=O)C(C)(OC(=O)c3cccs3)C(=O)C2=CN1c1cccc(C#N)c1 (configuration not stated)	31.6 µM (active)	-5.58% [at 11.5 µM]
CCC1=Nc2cc(C(=O)NCCCOC(C)C)ccc2Sc2ccc(C)cc21	inactive	
Cc1ccccc1C(CC(=O)c1cccs1)C(C#N)C#N (configuration not stated)	25.1 µM (active)	
O=C1Nc2ccc(Br)cc2/C1=N/N=C/C1=C(N2CCOCC2)C(=C\c2ccccc2)/CC1	4.47 µM (active)	
CCCCN1C(=O)/C(=C(/C#N)C(N)=O)c2ccccc21	20 µM (active)	
O=C(CSc1nnc(Nc2ccccc2)s1)Nc1cccnc1Cl	inactive	
CN(C(=O)CSc1nc2ccc(NC(=O)COc3ccccc3)cc2s1)c1ccccc1	inactive	
C[N+](C)(CCCCCC[N+](C)(C)CCCN1C(=O)c2cccc3cccc(c23)C1=O)CCCN1C(=O)c2cccc3cccc(c23)C1=O	inactive	
O=C(CSc1ccc(/C=N/NC(=O)c2cccc(F)c2)o1)Nc1ccccc1	inactive	
O=C(NCc1ccccc1Cl)C1CCN(c2ncnc3c2nc2n3CCCCC2)CC1	inactive	
Cc1ccc(CCNC(=O)Cn2c(-c3cccs3)cc3cc(F)ccc32)cc1	inactive	
Cc1ccc(-n2nc(C)c3c(C)cc(=O)n(CC(=O)Nc4ccc(C(C)C)cc4)c32)cc1	inactive	
COc1ccc(NC(=O)CCCN2C(=O)CCn3nc(-c4cn(C)c5ccccc45)cc32)cc1OC	inactive	
CCOC(=O)c1[nH]c2ccc(OC)cc2c1NC(=O)CCN1CCN(Cc2ccccc2)CC1	inactive	
Cc1cc(/C=N/NC(=O)c2cccnc2)c(C)n1CC(C)C	inactive	
CCOc1ccc(/C(O)=C2\C(=O)C(=O)N(c3ccc(OC)cc3)C2c2ccccc2[N+](=O)[O-])cc1 (configuration not stated)	5.01 µM (active)	
COc1ccc2[nH]c3c(c2c1)CCN(C(=O)CCC1CCCC1)C3c1ccc(F)cc1 (configuration not stated)	inactive	
Cc1ccc2nc(/C(C#N)=C/c3ccc(-c4ccc(C(=O)OC(C)C)cc4)o3)[nH]c2c1	inactive	
CC(C)(C)c1ccc(C(=O)NCC(c2ccco2)S(=O)(=O)c2ccc(F)cc2)cc1 (configuration not stated)	inactive	
c1ccc(Nc2n[nH]nc2-c2ccccc2)cc1	inactive	
Cc1cc(C)cc(NC(=O)CCCc2nc(-c3ccccc3Cl)no2)c1	inactive	

Structure (SMILES)	Potency	activity, negative = inhibition
COC(=O)CCCC1=CC2=CC(=O)C(C)(OC(=O)c3cccs3)C(=O)C2=CN1c1ccc(CO)cc1 (configuration not stated)		-2.21% [at 11.5 µM]
CCOc1ccc(NC(=O)c2c(NC(=O)Cc3ccccc3)sc3c2CCCCC3)cc1	22.4 µM (active)	
CCOc1ccc(/C=N/NC(=O)C(C)Sc2ccccn2)cc1OCC (configuration not stated)	inactive	
CCOc1ccc(NCCC(=O)c2ccc3c(c2)OCO3)cc1	15.8 µM (active)	
CCOc1ccc(N=C2SC(C(=O)O)CC(=O)N2C)cc1 (configuration not stated)	inactive	
O=C(CCc1cn(Cc2ccc(F)cc2)c2ccccc12)NC1CCCCC1	inactive	
COc1ccc(C2CC(=O)N(Cc3ccccc3C)c3c2c(C)nn3-c2nc(C)cc(C)n2)c(OC)c1 (configuration not stated)	inactive	
COc1ccc2cc1Oc1ccc(cc1)C[C@H]1c3cc(c(OC)cc3CCN1C)Oc1c(O)c(OC)cc3c1[C@H](C2)N(C)CC3	inactive	
Cc1nc(N2CCOCC2)nc2c1CCCC2	inactive	
O=C(c1cccnc1)N(c1cc2sc(=O)oc2c2ccccc12)S(=O)(=O)c1ccccc1	11.2 µM (active)	
O=C(Nc1ccc(Oc2ccccc2)cc1)C1CCN(S(=O)(=O)c2ccc(Cl)cc2)CC1	inactive	
Cc1ccc(C(=O)NCCNC(=O)c2ccccc2)cc1	inactive	
CCOc1cccc(/C=N/N2C(=O)CSC2=S)c1O	22.4 µM (active)	
Cc1ccc(C2C3=C(Nc4[nH]n(-c5ccccc5)c(=O)c42)c2ccccc2C3=O)cc1 (configuration not stated)	7.94 µM (active)	
COc1cccc(-n2c(=O)c3c(C)c(C(=O)N(C)C)sc3n(Cc3cccc(C)c3)c2=O)c1	inactive	
COC(=O)c1[nH]c2ccccc2c1NS(=O)(=O)c1ccc(OC)cc1OC	inactive	
CCCNC(=O)C1CC(=O)N(c2ccc(OCC(=O)Nc3cccc(C)c3C)cc2)C1 (configuration not stated)	inactive	
COc1ccc(Cc2nc3ccc(C(=O)NCc4ccccc4C)cc3o2)cc1	inactive	
Cc1ccc(Cn2c(=O)n(Cc3nc(-c4ccccc4)no3)c(=O)c3cc4c(cc32)OCO4)cc1	inactive	
CC[C@@H]1Cc2cc(O)ccc2C2=C1c1ccc(O)cc1C[C@H]2CC	17.8 µM (active)	
COc1cccc(Cn2c(CNS(=O)(=O)c3ccc(Cl)s3)nc3cccnc32)c1	inactive	
COc1ccccc1-c1noc(-c2ccc(NCc3ccccc3)c([N+](=O)[O-])c2)n1	inactive	
CCc1ccc(NC(=O)c2cc3c(=O)n(Cc4cccnc4)ccc3nc2C)cc1	inactive	
CNC(=O)c1ccc(-c2nc(CN3CCc4ccccc43)c(C)o2)cc1	inactive	
Cc1cc(NC(=O)c2ccc(-c3ccc(Cl)cc3)o2)cc(-c2nc3ncccc3o2)c1O	inactive	
CC(C)c1ccc(NS(=O)(=O)c2ccc3[nH]cc(C(=O)NC4CCCC4)c(=O)c3c2)cc1	inactive	

Structure (SMILES)	Potency	activity, negative = inhibition
Cc1cc2c(cc1S(=O)(=O)CCC(=O)Nc1ccc(OC(F)(F)F)cc1)OCC(=O)N2	inactive	
COc1ccc(Cl)cc1NC(=O)C(C)Sc1nc2c(c(=O)[nH]1)CCCC2 (configuration not stated)	inactive	
Cc1ccc(Cl)cc1NC(=O)CSc1nc2ccccc2nc1Cc1ccccc1	inactive	
S=C(c1ccc(-c2ccccc2)o1)N1CCCCC1	15.8 µM (active)	
CC1(OC(=O)C2CCCC2)C(=O)C=C2C=C(c3ccc(C#N)cc3)OC=C2C1=O (configuration not stated)	inactive	
O=c1c(O)c(Br)ccc2c(Br)c(O)c(O)c(O)c12	3.55 µM (active)	
Oc1cc(O)c2c(c1)OC(c1ccc(O)c(O)c1)C(O)C2 (configuration not stated)	14.1 µM (active)	
COC(=O)c1ccc(NC(=O)c2cc(S(=O)(=O)N3CCC(C)CC3)cn2C)cc1	inactive	
O=C(Oc1ccccc1C(=S)N1CCCCC1)c1cc([N+](=O)[O-])cc([N+](=O)[O-])c1	25.1 µM (active)	
Cc1ccc2[nH]c3c(=O)n(CC(=O)NC(C)C)ncc3c2c1	inactive	
COc1cc(C(CC(=O)NCCC(C)C)N2Cc3ccccc3C2=O)cc(OC)c1OC (configuration not stated)	inactive	
COc1ccc(/C=C/NC(=O)Cc2ccc(OC)c(OC)c2)cc1		-4.15% [at 11.5 µM]
CN1/C(=c2/s/c(=C3/C(=O)N(c4ccccc4)NC3=Nc3ccccc3)n(C)c2=O)C(C)(C)c2ccccc21	7.94 µM (active)	
O=C(Nc1cnccn1)c1cccnc1	inactive	
CCOC(=O)c1c(NC(C)=O)c2c3c(sc2n1Cc1c(C)cc(C)cc1C)CCCC3	inactive	
CSc1nc(Nc2ccc(F)cc2)cc(-c2ccccc2)n1	inactive	
COc1ccc(Cn2ccc3nc(C)c(C(=O)Nc4ccc(C)c(F)c4)cc3c2=O)cc1	inactive	
Cc1ccc(NC(=O)c2c(NC(=O)CCC(=O)O)sc3c2CCCCC3)cc1	25.1 µM (active)	
Cc1cc(/C=N/n2cnnc2)c(C)n1-c1cccc(C(=O)O)c1	inactive	
Cc1csc2nc(COC(=O)c3ccc(NC(=O)COc4ccccc4F)cc3)cc(=O)n12	inactive	
COc1ccc(C2=NN(c3nc4ccccc4s3)C(=O)C2)cc1	10 µM (active)	
CCOC(=O)c1c(C)nc2c(c1C)c(=O)oc1ccccc12	inactive	
CN1/C(=C\C(=O)c2oc3ccccc3c2N)C(C)(C)c2ccccc21	inactive	
COc1cc(CNC2CCCC2)c(Br)cc1OCc1ccccc1	inactive	
Cc1noc(C)c1/C=N/Nc1ccc2ccccc2n1	inactive	
CCC(=O)Nc1ccccc1-c1nc2ccccc2n(CC(=O)Nc2ccc(C)c(C)c2)c1=O	inactive	

Structure (SMILES)	Potency	activity, negative = inhibition
Cc1cc(NC(=O)CN2CCCC(C)C2)n(-c2nc3ccccc3s2)n1 (configuration not stated)	inactive	
CCOc1cc2[nH]c(=O)n(Cc3ccc(C(=O)NCCN(CC)CC)cc3)c(=O)c2cc1OCC	inactive	
Cc1ccc(N2C(=O)S/C(=C/c3cn(C)c4ccccc34)C2=O)cc1	inactive	
C/C(=N\NC(=O)c1ccc(C)cc1)C1C(=O)c2ccccc2C1=O	5.01 µM (active)	
CCOC(=O)c1ccc(NC(=O)Cn2cc(S(=O)(=O)Cc3ccccc3F)c3ccccc32)cc1	inactive	
O=C(Nc1ccc(S(=O)(=O)N2CCC(c3nc4ccccc4s3)CC2)cc1)c1ccccc1F	inactive	
Cc1ccc(-n2c(C)cc(/C=N\NC(=O)CC(=O)NC(C)C)c2C)cc1	inactive	
CCc1ccc(NC(=O)CSc2nc3c([nH]c4ccccc43)c(=O)n2-c2cccc(OC)c2)cc1	inactive	
COCCNC(=O)CSc1c(C)cnc2c1c(=O)n(C)c(=O)n2C	inactive	
O=C(c1ccc(Cl)c([N+](=O)[O-])c1)N1CCN(c2ccccc2)CC1	inactive	
O=S(=O)(Nc1ccc2nc(-c3cccc(Cl)c3)oc2c1)c1ccccc1	inactive	
Cc1cccc(S(=O)(=O)CC(=O)Nc2nc(-c3ccccc3)cs2)c1	inactive	
COc1ccc(N2C(=O)CC(Nc3ccc(F)cc3)C2=O)c([N+](=O)[O-])c1 (configuration not stated)	inactive	
CCOC(=O)C1CCN(C(c2ccc(F)cc2)c2sc3nc(-c4ccco4)nn3c2O)CC1 (configuration not stated)	inactive	
COc1cccc(-n2ccn(CC(=O)NCc3ccc(C)cc3)c(=O)c2=O)c1	inactive	
COc1ccccc1CNc1ccc(-c2nc(-c3ccccc3C)no2)cc1[N+](=O)[O-]	inactive	
CC(=O)Nc1ccc(-c2csc(NC=C3C(=O)OC(C)(C)OC3=O)n2)cc1	inactive	
O=S(=O)(NCCc1nnc2ccc(SCc3ccc(Cl)cc3Cl)nn12)c1ccccc1	inactive	
CCN(Cc1ccccc1)C(=O)c1cn(-c2cccc(OC)c2)c(=O)c2ccccc12	inactive	
O=C1C(c2ccccn2)=[N+]([O-])c2ccccc21	3.98 µM (active)	
CC(=O)NCCC(=O)Nc1cc(S(=O)(=O)N2CCOCC2)ccc1N1CCOCC1	inactive	
COc1ccc(N2CCN(C3CC(=O)N(c4ccc5c(c4)OCCO5)C3=O)CC2)cc1 (configuration not stated)	inactive	
Cc1oc2ncnc(N3CCOCC3)c2c1C(=O)NCCc1ccccc1	inactive	

— PubChem BioAssay AID1460 (National Center for Advancing Translational Sciences (NCATS), 2008)
